# Assay results as given in PubChem BioAssay.
# Calls of active or inactive are those of the source.
# What was measured:
# [1] = E. coli DRC41 culture turbidity changes, primary screen, E. coli filamentation inducer project, strain DRC41, OD650, 48 h (AID 1152);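 note: E. coli MC1000 strain DRC41 lacking acrAB efflux pump and sulA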; settings: E. coli DRC41 (acrAB sulA), higher = more signal, called active from +8 up or from −8 down
# [2] = small-molecule binders of probe aLefty1, primary screen, biochemical, small-molecule microarray, 635/667 nm fluorescence (AID 1153); settings: higher = more signal;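 note: score merges spot fluorescence with signal-to-noise ratio from the scanned slide images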
# [3] = PSAC antagonists in infected red cells, primary screen, cell-based, P. falciparum Indochina, OD700, 1 h (AID 1154); settings: P. falciparum Indochina infected RBC osmotic lysis, higher = more signal, called active from +8 up or from −8 down
# [4] = PSAC antagonists in infected red cells, primary screen, cell-based, P. falciparum Indochina, OD700, 2 h (AID 1155);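 note: lysis reports solute entry through the parasite surface anion channel PSAC; channel blockers reduce lysis of infected cells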; settings: P. falciparum Indochina infected erythrocytes, osmotic lysis OD700; higher = more signal, called active from +8 up or from −8 down
# [5] = osmotic lysis modulators in infected erythrocytes, primary screen, PSAC antagonist project, cell-based, P. falciparum Indochina, OD700, 3 h (AID 1156); settings: higher = more signal, called active from +8 up or from −8 down
# [6] = PSAC antagonists in infected red cells, primary screen, cell-based, P. falciparum Indochina, OD700, 18 h (AID 1157); settings: P. falciparum Indochina infected erythrocytes, osmotic lysis OD700, 18 h; higher = more signal, called active from +8 up or from −8 down
# [7] = modulators of S6 phosphorylation in cells, primary screen, cell-based, A549, cytoblot, luminescence, serum-stimulated (AID 1158); settings: A549 phospho-S6 cytoblot, 5 h, higher = more signal;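 note: serum-stimulated A549 lung adenocarcinoma cells; signal is phosphorylated S6 detected by cytoblot immunostaining with HRP secondary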
# [8] = molecular target: NADPH oxidase 2 (Homo sapiens) (UniProt P04839); assay: NOX2-dependent H2O2 signal modulators, primary screen, NOX inhibitor project, cell-based, HEK293-NOX2, PMA-stimulated, Amplex Red fluorescence (AID 1159); settings: 45 min, higher = more signal, called active from +8 up or from −8 down; note: test concentration not given here
# [9] = molecular target: NADPH oxidase 4 (Homo sapiens) (UniProt Q9NPH5); assay: NOX4-dependent H2O2 signal modulators, primary screen, NOX inhibitor project, cell-based, HEK293-NOX4, tetracycline-induced, Amplex Red fluorescence (AID 1160); settings: 45 min, higher = more signal, called active from +8 up or from −8 down
# [10] = molecular target: NADPH oxidase 5 (Homo sapiens) (UniProt Q96PH1); assay: NOX5-dependent H2O2 signal modulators, primary screen, NOX inhibitor project, cell-based, HEK293-NOX5, Amplex Red fluorescence (AID 1161); settings: HEK293-NOX5, ionomycin, 45 min, higher = more signal
# [11] = A549 cell viability effects, profiling panel, calcein-AM fluorescence, 48 h, basal (AID 1162); settings: higher = more signal; note: test concentration not given here
# [12] = adipocyte viability effects, profiling panel, cell-based, 3T3-L1 adipocytes, calcein-AM fluorescence, 48 h, basal (AID 1163); settings: 3T3-L1 adipocytes viability, higher = more signal; note: test concentration not given here
# [13] = HepG2 cell viability effects, profiling panel, calcein-AM fluorescence, 48 h, basal (AID 1164); settings: higher = more signal; note: test concentration not given here
# [14] = MM1S cell viability effects, profiling panel, calcein-AM fluorescence, 48 h, basal (AID 1165); settings: higher = more signal;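 note: viability of MM1S multiple myeloma cells under basal unstimulated conditions; test concentration not given here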
# [15] = basal RPMI8226 viability, no added stimulus, profiling panel, cell-based, calcein-AM fluorescence, 48 h, PK04 Diversity Set (AID 1166); settings: RPMI8226 myeloma viability, higher = more signal;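 note: cells grown under basal conditions without added stimulus; test concentration not given here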
# [16] = basal HepG2 mitochondrial membrane potential changes, profiling panel, cell-based, JC-1 fluorescence, 24 h, 100 nL compound (AID 1167); settings: higher = more signal; note: test concentration not given here
# [17] = basal 3T3-L1 adipocyte mitochondrial potential changes, profiling panel, cell-based, JC-1 fluorescence, 3T3-L1 adipocytes, 24 h, 100 nL compound (AID 1168); settings: JC-1 mitochondrial fluorescence, higher = more signal, called active from +8 up or from −8 down; note: test concentration not given here
# [18] = basal RPMI8226 mitochondrial membrane potential changes, profiling panel, cell-based, JC-1 fluorescence, 24 h, 100 nL compound (AID 1169); settings: RPMI8226 myeloma, JC-1 mitochondrial potential fluorescence, higher = more signal; note: test concentration not given here
# [19] = basal MM1S mitochondrial membrane potential changes, profiling panel, cell-based, JC-1 fluorescence, 24 h, 100 nL compound (AID 1170); settings: higher = more signal; note: test concentration not given here
# [20] = A549 lung cancer cell viability effects, profiling panel, resazurin fluorescence, 24 h, PK04 Diversity Set (AID 1171); settings: higher = more signal, called active from +8 up or from −8 down; note: test concentration not given here
# Chain of NADPH oxidase 4 (Homo sapiens) (Q9NPH5 whole entry, looked up): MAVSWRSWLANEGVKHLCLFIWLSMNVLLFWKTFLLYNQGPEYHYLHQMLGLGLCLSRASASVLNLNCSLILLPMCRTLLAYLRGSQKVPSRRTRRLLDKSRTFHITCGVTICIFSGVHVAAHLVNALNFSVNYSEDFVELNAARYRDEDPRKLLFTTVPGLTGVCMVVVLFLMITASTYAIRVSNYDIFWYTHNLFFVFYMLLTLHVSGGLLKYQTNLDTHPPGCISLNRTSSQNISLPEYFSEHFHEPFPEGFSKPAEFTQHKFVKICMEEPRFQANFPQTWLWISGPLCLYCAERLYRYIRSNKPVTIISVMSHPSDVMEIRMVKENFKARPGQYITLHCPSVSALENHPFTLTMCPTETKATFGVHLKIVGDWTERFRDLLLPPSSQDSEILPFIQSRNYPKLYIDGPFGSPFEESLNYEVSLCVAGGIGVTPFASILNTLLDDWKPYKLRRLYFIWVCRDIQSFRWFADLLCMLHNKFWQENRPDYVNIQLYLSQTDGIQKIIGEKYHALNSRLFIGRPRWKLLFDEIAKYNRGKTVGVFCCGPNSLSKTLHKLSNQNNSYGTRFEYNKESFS
# Chain of NADPH oxidase 5 (Homo sapiens) (Q96PH1 whole entry, looked up): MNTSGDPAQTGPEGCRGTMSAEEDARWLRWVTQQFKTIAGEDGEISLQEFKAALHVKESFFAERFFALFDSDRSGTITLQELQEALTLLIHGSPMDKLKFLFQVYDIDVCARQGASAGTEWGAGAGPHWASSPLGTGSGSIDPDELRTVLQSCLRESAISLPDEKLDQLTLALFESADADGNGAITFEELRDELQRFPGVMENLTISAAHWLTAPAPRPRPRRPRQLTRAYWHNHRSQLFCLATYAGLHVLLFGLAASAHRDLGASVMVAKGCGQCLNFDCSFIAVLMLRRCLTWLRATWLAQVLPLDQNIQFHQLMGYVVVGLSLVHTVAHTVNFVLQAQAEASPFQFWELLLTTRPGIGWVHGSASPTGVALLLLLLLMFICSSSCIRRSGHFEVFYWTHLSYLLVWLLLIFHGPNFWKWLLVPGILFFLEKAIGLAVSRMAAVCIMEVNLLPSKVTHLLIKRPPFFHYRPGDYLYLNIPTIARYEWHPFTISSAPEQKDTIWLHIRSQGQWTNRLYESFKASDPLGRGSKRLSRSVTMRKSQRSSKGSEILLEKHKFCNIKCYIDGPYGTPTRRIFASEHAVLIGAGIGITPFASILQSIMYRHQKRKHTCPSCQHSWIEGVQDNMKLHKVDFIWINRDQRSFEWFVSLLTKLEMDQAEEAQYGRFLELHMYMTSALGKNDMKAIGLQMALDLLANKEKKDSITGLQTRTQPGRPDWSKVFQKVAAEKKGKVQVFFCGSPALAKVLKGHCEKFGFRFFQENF
# Chain of NADPH oxidase 2 (Homo sapiens) (P04839 whole entry, looked up): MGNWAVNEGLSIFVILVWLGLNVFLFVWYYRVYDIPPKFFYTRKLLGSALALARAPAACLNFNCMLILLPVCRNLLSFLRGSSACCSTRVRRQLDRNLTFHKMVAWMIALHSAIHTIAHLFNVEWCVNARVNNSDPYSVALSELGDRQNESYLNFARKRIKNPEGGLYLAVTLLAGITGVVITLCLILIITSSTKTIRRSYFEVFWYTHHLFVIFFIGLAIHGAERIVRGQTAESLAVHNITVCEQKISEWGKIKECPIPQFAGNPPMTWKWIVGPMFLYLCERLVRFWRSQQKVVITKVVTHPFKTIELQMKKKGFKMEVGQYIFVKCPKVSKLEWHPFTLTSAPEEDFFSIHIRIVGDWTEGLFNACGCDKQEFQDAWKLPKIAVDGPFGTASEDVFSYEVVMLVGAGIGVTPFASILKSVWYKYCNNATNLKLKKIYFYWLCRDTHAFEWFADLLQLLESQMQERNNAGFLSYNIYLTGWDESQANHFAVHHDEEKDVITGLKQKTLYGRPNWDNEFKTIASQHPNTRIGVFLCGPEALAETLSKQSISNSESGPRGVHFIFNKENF
SMILES,z-score [1],composite z-score [2],z-score [3],z-score [4],z-score [5],z-score [6],z-score [7],z-score [8],z-score [9],z-score [10],z-score [11],z-score [12],z-score [13],z-score [14],z-score [15],z-score [16],z-score [17],z-score [18],z-score [19],z-score [20]
CC(=O)n1cc(C(O)C2C=CC3C(=O)NC(=O)C3N2Nc2ccccn2)c2ccccc21 (stereo not given),-0.734 (inactive),-0.101,0.625 (inactive),0.827 (inactive),-0.313 (inactive),0.679 (inactive),-0.612,-1.68 (inactive),-2.41 (inactive),-1.58,-0.407,-1.52,-0.252,0.0238,0.102,-0.743,-0.424 (inactive),0.634,-0.0433,-1.02 (inactive)
COc1ccccc1CN1C(=O)c2ccccc2[C@@H](C(=O)NCc2ccccc2)[C@@H]1c1ccc(CO)cc1,-0.0367 (inactive),0.148,1.8 (inactive),0.566 (inactive),0.708 (inactive),0.205 (inactive),0.161,-1.11 (inactive),0.148 (inactive),-0.707,1.2,0.448,0.292,-0.881,0.47,2.08,0.819 (inactive),-0.288,0.544,0.832 (inactive)
C=C(CCCC)/C(=C/C[C@@H](OC(C)=O)c1ccccc1OCCO)c1cc(C(=O)OC)ccc1OC,0.725 (inactive),-0.239,27.1 (active),11.2 (active),2.14 (inactive),1.71 (inactive),-0.733,1.27 (inactive),0.282 (inactive),-1.36,1.83,0.109,0.741,-2.54,-0.354,1.75,0.478 (inactive),-0.118,0.234,0.873 (inactive)
COC(=O)C(CC#Cc1ccc2c(c1)[C@]1(C(=O)N2)[C@H](c2ccccc2OCCO)N2[C@H](c3ccccc3)[C@H](c3ccccc3)OC(=O)[C@H]2[C@@H]1C(=O)O)C(=O)OC,0.456 (inactive),0.169,4.94 (inactive),0.569 (inactive),-7.69 (inactive),-0.0236 (inactive),-0.13,1.79 (inactive),-0.0833 (inactive),0.036,1.45,0.0879,1.38,-2.37,-2.41,1.11,-0.847 (inactive),-0.214,-0.197,0.917 (inactive)
COc1cc(CO)cc(I)c1O[C@H]1C=C(C(=O)NCCO)C[C@@H](N(C(=O)c2cc3ccccc3oc2=O)C2CCCCCC2)[C@@H]1O,1.07 (inactive),-0.0646,4.63 (inactive),-0.78 (inactive),1.19 (inactive),-1.9 (inactive),1.95,0.202 (inactive),0.881 (inactive),1.2,0.062,1.54,1.11,0.443,-0.704,-1.63,-1.51 (inactive),-0.27,-1.21,0.0258 (inactive)
COc1ccc(CCNC(=O)[C@@]2(c3ccc([N+](=O)[O-])cc3)CC(=O)N(CC34CC5CC(CC(C5)C3)C4)[C@@H]2c2ccc(CO)cc2I)cc1,0.655 (inactive),-0.223,16.3 (active),3.25 (inactive),3.61 (inactive),0.838 (inactive),3.37,0.675 (inactive),-4.2 (inactive),-3.66,-0.68,0.475,-1.36,-2.44,-3.68,2,0.1 (inactive),-0.973,-0.571,-2.16 (inactive)
O=C1NC(=O)C2C1C=CC(C(O)c1ccc(-c3ccccc3)s1)N2Nc1ccc(Cl)cc1Cl (stereo not given),-2.23 (inactive),-0.141,2.29 (inactive),1.58 (inactive),-0.666 (inactive),1.07 (inactive),-1.09,0.964 (inactive),-3.15 (inactive),-0.664,-1.95,-0.901,-2.13,-3.61,-3.05,-2.92,-1.08 (inactive),-0.983,-0.247,-1.65 (inactive)
CN(C)C(=O)[C@]1(Cc2ccccc2)N=C(c2ccc(OCCCO)cc2)O[C@@H]1c1ccccc1N=[N+]=[N-],0.554 (inactive),0.008,32.4 (active),34.9 (active),1.96 (inactive),4.27 (inactive),0.0986,-1.46 (inactive),-0.242 (inactive),-1.36,-0.279,-0.336,-0.987,-3.2,-4.26,1.43,2.9 (inactive),-1.18,-2.37,-1.75 (inactive)
C#CCN1[C@@H](Cc2ccc(O)cc2)C(=O)O[C@H](Cc2ccccc2)[C@@H]1/C=C/C1CC1,-0.332 (inactive),-0.196,2.45 (inactive),0.0937 (inactive),-1.15 (inactive),0.0357 (inactive),-0.663,-0.759 (inactive),-0.462 (inactive),-1.54,-2.82,-0.145,-3.44,-3.22,-3.96,-3.57,-0.0548 (inactive),-1.23,-0.744,-1.01 (inactive)
